Experimental data as given in PubChem BioAssay (NCATS).
A number with no mark means an inactive call. For some assays here: Measured potencies and affinities stand elsewhere. Activity calls are given as the source filed them.

Columns and labels:
[1] = Ebola virus entry assay, green fluorescence channel
[2] = Ebola virus entry assay, blue channel fluorescence
[3] = Ebola virus entry assay, green fluorescence channel; remark: listed apart in the source
[4] = Ebola virus entry assay, ratio channel readout
[5] = Ebola virus entry assay, blue channel fluorescence; remark: listed apart in the source
[6] = Ebola virus entry assay, ratio channel
[7] = Ebola virus entry assay, green channel fluorescence
Throughout, for efficacy: 0% is about no effect.

SMILES	efficacy [1] [%]	outcome [2]	outcome [3]	outcome [4]	AC50 [5]	AC50 [6]	outcome [5]	outcome [6]	outcome [7]	AC50 [2]	AC50 [4]
CNCC[C@@H](Oc1ccccc1C)c1ccccc1	103	inactive	inactive	inactive	10 µM (active)	10 µM (active)					
CO[C@H]1C=CO[C@@]2(C)Oc3c(C)c(O)c4c(O)c(c(/C=N/N5CCN(C)CC5)c(O)c4c3C2=O)NC(=O)/C(C)=C\C=C[C@H](C)[C@H](O)[C@@H](C)[C@@H](O)[C@@H](C)[C@H](OC(C)=O)[C@@H]1C	60.3	inactive	inactive	inactive			inactive	inactive			
COc1cc2nc(N3CCN(C(=O)c4ccco4)CC3)nc(N)c2cc1OC	75.4	inactive	inactive	inactive	15.8 µM (active)	12.6 µM (active)					
CC(=O)CCCCn1c(=O)c2c(ncn2C)n(C)c1=O	-14.2	inactive	inactive	inactive			inactive	inactive	inactive		
CN1CCN(C2=Nc3cc(Cl)ccc3Nc3ccccc32)CC1	95.2	inactive	inactive	inactive	15.8 µM (active)	14.1 µM (active)					
CNCC[C@H](Oc1cccc2ccccc12)c1cccs1	-133		inactive	inactive	6.31 µM (active)	3.55 µM (active)				11.2 µM (active)	
CN(C)CCc1c[nH]c2ccc(CS(=O)(=O)N3CCCC3)cc12	-14.5	inactive	inactive	inactive			inactive	inactive	inactive		
O=C(CCCCCCC(=O)Nc1ccccc1)NO	-11.4	inactive	inactive	inactive			inactive	inactive	inactive		
CCCN(CCC)S(=O)(=O)c1ccc(C(=O)O)cc1	-17.8	inactive	inactive	inactive			inactive	inactive	inactive		
O[C@@H](CNC[C@H](O)[C@H]1CCc2cc(F)ccc2O1)[C@@H]1CCc2cc(F)ccc2O1	-189		inactive	inactive	7.94 µM (active)	3.55 µM (active)				11.2 µM (active)	
COc1cc2c(cc1OC)[C@@H]1CC(=O)[C@@H](CC(C)C)CN1CC2	24.3	inactive	inactive	inactive			inactive	inactive	inactive		
Nc1nc(=S)c2[nH]cnc2[nH]1	-27.5	inactive	inactive	inactive			inactive	inactive	inactive		
Clc1ccc2c(c1)C(N1CCNCC1)=Nc1ccccc1O2	94.9		inactive		14.1 µM (active)	10 µM (active)				14.1 µM (active)	12.6 µM (active)
Cc1c(O)cccc1C(=O)N[C@@H](CSc1ccccc1)[C@H](O)CN1C[C@H]2CCCC[C@H]2C[C@H]1C(=O)NC(C)(C)C	83.4	inactive	inactive	inactive	39.8 µM (active)			inactive			
Cc1ccsc1C(=CCCN1CCC[C@@H](C(=O)O)C1)c1sccc1C	57.2	inactive	inactive	inactive	35.5 µM (active)	20 µM (active)					
CCCN(CCc1cccs1)[C@H]1CCc2c(O)cccc2C1	-47.6	inactive	inactive	inactive	25.1 µM (active)	25.1 µM (active)					
CN1CCN(C(c2ccccc2)c2ccccc2)CC1	84.8	inactive	inactive	inactive	28.2 µM (active)	22.4 µM (active)					
CCCNCC(O)COc1ccccc1C(=O)CCc1ccccc1 (stereo not drawn)	86.9		inactive		8.91 µM (active)	7.94 µM (active)				11.2 µM (active)	8.92 µM (active)
CC(C)NCC(O)COc1ccc(CCOCC2CC2)cc1 (stereo not drawn)	65	inactive	inactive	inactive	14.1 µM (active)	11.2 µM (active)					
CNCCCN1c2ccccc2CCc2ccccc21	91.8	inactive	inactive	inactive	10 µM (active)	7.94 µM (active)					
COc1cc2c(cc1OC)C(=O)C(CC1CCN(Cc3ccccc3)CC1)C2 (stereo not drawn)	108	inactive	inactive	inactive	35.5 µM (active)	22.4 µM (active)					
C[C@H]1O[C@H](O[C@H]2[C@H](O)[C@@H](O)[C@@H](O[C@H]3[C@H](O)[C@@H](O)[C@H](O)O[C@@H]3CO)O[C@@H]2CO)[C@H](O)[C@@H](O)[C@@H]1N[C@H]1C=C(CO)[C@@H](O)[C@H](O)[C@H]1O	9.72	inactive	inactive	inactive			inactive	inactive	inactive		
Cc1ccc(C)c(OCCCC(C)(C)C(=O)O)c1	-13.5	inactive	inactive	inactive			inactive	inactive	inactive		
CCC1(c2ccccc2)C(=O)NCNC1=O	-13.6	inactive	inactive	inactive			inactive	inactive	inactive		
CC(=O)N(O)CCCCCNC(=O)CCC(=O)N(O)CCCCCNC(=O)CCC(=O)N(O)CCCCCN	-19.8	inactive	inactive	inactive			inactive	inactive	inactive		
C=C(CC)C(=O)c1ccc(OCC(=O)O)c(Cl)c1Cl	39.8	inactive	inactive	inactive	14.1 µM (active)	15.8 µM (active)			inactive		
CCc1nc(N)nc(N)c1-c1ccc(Cl)cc1	26.9	inactive	inactive	inactive	39.8 µM (active)			inactive	inactive		
CC(C)(C)NC(=O)[C@@H]1CN(Cc2cccnc2)CCN1C[C@@H](O)C[C@@H](Cc1ccccc1)C(=O)N[C@H]1c2ccccc2C[C@H]1O	-17.5	inactive	inactive	inactive			inactive	inactive	inactive		
CNCCc1ccccn1	-10.7	inactive	inactive	inactive			inactive	inactive	inactive		
